In the supplement of paper PMC11732987, “Enantioselective OTUD7B fragment discovery through chemoproteomics screening and high-throughput optimisation” (Communications Chemistry, 2025):

How the values were obtained:
Test in all cases: log2 ratio of Biotin-Ahx-Ub-VS probe labelling (fragment/DMSO); higher = less target engagement (more negative = stronger competition), active = hit call of the paper (q ≤ 0.05, log2 ratio ≤ -1)
Conditions in all cases: compound concentration: 200 uM; treatment time: 3 h
USP42 = biological target: T1, USP42 (UniProt Q9H9J4)
T1 sequence (whole entry): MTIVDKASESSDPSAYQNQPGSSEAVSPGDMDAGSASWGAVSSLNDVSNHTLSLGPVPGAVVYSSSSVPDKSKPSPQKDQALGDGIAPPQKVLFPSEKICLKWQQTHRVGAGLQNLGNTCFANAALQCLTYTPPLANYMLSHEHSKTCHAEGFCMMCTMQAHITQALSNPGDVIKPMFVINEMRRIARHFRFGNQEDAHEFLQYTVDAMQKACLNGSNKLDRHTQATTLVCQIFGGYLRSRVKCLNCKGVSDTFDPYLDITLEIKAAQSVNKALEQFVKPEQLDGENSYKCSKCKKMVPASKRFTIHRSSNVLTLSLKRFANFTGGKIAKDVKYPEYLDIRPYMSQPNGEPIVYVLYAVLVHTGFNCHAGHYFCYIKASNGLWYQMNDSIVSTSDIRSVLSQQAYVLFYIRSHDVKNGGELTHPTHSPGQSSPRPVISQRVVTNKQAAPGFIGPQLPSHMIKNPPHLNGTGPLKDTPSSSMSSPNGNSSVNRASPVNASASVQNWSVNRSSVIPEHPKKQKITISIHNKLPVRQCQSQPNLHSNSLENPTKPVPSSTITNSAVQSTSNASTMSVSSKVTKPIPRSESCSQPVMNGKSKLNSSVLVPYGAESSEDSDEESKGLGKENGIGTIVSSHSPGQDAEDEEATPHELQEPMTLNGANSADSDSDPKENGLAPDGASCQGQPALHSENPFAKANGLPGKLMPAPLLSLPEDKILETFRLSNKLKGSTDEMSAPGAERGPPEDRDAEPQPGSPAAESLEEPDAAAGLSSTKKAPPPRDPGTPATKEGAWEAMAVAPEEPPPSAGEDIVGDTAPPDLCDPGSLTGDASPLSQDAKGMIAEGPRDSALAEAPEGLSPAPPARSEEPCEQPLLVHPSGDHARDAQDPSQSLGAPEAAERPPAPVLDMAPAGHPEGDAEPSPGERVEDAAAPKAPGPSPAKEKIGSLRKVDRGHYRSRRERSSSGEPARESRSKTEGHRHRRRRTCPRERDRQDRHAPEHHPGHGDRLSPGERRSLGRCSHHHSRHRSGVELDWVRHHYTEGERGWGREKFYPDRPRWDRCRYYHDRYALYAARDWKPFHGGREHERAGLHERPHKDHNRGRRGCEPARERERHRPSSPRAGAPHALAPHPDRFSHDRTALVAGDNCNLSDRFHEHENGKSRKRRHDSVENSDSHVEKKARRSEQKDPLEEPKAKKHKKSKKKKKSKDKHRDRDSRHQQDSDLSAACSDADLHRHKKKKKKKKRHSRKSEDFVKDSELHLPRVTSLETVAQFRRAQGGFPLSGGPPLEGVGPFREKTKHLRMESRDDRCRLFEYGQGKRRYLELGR
How it was run: (§1)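 In triplicate, 495 µg of HEK293T lysate per sample was incubated with fragment at 200 µM or vehicle for 3 h. Biotin-Ahx-Ub-VS was then added to 0.5 µM final for 1 h, and labelled DUBs were captured with NeutrAvidin, digested with LysC and trypsin, and measured by diaPASEF LC-MS/MS. Data are average log2 fragment/vehicle ratios by unpaired t-test from global-median-normalised Spectronaut label-free quantities, restricted to proteins with ≥2 unique peptides.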

USP46 = USP46 (UniProt P62068)
How it was run: as §1

USP47 = biological target: T2, USP47 (UniProt Q96K76)
T2 sequence (whole entry): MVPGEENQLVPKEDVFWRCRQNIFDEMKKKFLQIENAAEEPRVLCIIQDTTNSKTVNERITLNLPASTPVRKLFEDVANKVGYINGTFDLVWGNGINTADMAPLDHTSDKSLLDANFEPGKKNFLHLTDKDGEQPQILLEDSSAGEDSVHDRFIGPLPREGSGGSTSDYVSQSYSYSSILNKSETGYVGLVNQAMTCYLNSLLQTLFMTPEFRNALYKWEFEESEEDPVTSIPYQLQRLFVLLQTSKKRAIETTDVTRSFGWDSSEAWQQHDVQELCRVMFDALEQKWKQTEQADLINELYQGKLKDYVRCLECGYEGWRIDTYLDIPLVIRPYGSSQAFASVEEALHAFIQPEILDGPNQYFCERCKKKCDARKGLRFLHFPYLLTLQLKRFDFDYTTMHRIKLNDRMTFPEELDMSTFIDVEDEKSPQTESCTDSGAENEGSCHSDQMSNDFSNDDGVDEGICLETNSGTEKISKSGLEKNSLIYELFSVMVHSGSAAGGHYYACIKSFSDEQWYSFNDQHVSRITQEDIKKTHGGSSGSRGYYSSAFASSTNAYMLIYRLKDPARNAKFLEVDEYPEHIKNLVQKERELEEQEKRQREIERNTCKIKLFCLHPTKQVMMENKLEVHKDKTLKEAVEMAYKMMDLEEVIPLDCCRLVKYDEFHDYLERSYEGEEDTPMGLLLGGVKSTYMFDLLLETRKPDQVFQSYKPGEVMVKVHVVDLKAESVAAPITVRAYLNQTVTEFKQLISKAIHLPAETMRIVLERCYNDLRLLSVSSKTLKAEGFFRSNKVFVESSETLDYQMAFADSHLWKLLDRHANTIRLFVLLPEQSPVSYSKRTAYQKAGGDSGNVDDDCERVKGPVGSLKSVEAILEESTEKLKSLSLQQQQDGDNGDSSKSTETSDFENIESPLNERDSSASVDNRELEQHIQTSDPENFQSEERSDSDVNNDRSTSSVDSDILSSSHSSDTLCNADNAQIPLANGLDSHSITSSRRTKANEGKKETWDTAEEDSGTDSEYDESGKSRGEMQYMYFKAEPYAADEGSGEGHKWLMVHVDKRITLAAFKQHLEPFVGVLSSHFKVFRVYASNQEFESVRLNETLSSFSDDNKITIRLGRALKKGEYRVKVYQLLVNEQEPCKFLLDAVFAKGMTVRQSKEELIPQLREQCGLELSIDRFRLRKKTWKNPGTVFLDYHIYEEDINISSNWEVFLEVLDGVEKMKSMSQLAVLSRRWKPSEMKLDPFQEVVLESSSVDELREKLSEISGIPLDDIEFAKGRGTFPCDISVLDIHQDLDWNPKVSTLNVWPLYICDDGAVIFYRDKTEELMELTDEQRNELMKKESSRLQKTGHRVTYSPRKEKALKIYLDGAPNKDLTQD
How it was run: as §1

USP48 = biological target: T3, USP48 (UniProt Q86UV5)
T3 sequence (whole entry): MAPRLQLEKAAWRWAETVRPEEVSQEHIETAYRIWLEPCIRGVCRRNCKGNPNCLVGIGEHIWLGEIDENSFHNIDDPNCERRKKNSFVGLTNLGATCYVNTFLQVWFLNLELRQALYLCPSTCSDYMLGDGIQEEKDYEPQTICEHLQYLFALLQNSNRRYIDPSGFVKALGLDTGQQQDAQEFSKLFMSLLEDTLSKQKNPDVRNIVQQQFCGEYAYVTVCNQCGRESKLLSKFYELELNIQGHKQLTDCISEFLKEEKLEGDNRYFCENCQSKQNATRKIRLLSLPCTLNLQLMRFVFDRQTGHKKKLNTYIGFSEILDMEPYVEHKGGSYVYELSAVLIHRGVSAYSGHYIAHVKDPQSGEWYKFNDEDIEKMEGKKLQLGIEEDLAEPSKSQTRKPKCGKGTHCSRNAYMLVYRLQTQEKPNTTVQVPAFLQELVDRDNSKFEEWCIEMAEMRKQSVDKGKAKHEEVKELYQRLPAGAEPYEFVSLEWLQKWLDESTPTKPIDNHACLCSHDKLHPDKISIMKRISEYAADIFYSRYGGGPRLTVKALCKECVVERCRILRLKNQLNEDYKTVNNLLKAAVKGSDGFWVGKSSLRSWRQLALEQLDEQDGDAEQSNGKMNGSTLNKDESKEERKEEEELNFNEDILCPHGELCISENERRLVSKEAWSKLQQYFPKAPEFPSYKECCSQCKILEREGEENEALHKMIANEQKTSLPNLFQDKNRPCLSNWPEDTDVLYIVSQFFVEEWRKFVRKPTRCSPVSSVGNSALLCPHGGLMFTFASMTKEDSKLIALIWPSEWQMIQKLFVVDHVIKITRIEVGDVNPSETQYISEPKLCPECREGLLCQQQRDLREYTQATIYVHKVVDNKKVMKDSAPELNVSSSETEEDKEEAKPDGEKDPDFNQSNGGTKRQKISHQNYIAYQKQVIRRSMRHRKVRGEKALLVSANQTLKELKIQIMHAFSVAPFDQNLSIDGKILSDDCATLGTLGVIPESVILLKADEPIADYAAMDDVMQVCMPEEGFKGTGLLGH
How it was run: as §1

USP5 = biological target: T4, USP5 (UniProt P45974)
T4 sequence (whole entry): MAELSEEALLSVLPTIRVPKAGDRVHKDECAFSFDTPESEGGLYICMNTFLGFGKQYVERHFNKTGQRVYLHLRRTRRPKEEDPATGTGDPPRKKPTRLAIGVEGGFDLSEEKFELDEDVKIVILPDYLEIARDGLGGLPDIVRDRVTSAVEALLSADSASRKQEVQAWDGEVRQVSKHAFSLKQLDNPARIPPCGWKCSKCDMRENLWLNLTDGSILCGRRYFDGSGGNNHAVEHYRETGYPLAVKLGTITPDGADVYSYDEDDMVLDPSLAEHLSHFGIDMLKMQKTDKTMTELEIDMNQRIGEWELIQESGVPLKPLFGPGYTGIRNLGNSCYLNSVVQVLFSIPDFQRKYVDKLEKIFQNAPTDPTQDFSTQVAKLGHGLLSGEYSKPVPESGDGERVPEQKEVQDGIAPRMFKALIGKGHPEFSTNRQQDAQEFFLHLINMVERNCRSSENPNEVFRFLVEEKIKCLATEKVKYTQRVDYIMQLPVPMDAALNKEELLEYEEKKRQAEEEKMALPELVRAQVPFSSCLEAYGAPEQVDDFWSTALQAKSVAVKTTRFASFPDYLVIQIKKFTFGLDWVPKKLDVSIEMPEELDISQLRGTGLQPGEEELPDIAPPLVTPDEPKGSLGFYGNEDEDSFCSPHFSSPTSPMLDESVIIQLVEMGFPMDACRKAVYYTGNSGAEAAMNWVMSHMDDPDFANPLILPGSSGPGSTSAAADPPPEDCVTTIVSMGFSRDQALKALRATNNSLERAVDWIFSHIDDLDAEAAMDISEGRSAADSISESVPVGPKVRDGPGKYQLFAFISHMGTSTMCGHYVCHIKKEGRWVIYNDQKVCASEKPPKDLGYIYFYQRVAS
How it was run: as §1

USP54 = USP54 (UniProt Q70EL1)
How it was run: as §1

USP7 = USP7 (UniProt Q93009)
How it was run: as §1

USP8 = biological target: T5, USP8 (UniProt P40818)
T5 sequence (whole entry): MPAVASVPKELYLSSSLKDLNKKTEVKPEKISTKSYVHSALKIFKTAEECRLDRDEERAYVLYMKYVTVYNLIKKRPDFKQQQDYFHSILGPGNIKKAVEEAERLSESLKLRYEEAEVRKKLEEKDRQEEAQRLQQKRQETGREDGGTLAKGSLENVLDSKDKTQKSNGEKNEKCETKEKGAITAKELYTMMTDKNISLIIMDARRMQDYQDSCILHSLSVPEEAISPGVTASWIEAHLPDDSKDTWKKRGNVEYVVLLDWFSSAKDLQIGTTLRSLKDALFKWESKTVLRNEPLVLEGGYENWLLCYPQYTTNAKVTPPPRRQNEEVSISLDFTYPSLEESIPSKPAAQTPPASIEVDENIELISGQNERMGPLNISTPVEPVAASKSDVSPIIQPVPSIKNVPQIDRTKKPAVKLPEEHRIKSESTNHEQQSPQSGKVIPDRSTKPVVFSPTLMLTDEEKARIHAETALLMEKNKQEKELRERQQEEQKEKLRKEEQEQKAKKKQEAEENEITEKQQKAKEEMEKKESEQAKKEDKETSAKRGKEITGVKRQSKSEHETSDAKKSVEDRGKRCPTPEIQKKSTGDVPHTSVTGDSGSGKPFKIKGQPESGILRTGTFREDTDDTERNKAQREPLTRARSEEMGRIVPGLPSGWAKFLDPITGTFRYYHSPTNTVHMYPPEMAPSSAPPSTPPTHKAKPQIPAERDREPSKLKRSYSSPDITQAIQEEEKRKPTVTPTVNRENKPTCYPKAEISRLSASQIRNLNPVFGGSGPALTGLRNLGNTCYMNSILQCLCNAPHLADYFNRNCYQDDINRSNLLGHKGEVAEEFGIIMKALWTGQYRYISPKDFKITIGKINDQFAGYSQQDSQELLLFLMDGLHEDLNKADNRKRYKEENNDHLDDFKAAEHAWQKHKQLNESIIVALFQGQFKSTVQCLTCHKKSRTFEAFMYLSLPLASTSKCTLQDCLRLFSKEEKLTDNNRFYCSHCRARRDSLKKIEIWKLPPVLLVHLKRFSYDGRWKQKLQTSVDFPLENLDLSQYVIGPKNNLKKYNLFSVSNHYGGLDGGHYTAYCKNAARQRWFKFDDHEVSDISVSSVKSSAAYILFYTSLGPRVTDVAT
How it was run: as §1

Measured: log2 ratio of Biotin-Ahx-Ub-VS probe labelling

USP46, sequence (P62068 whole entry): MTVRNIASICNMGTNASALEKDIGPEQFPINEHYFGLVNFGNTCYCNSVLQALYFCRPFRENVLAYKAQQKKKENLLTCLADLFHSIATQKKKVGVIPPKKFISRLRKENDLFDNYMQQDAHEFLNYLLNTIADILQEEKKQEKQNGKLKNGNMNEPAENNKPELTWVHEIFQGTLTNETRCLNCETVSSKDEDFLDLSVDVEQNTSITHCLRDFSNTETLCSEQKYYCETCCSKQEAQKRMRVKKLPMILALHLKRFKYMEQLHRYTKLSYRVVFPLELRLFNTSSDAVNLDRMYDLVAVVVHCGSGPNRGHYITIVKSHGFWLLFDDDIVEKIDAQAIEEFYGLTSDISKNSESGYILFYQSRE
USP54, sequence (Q70EL1 whole entry): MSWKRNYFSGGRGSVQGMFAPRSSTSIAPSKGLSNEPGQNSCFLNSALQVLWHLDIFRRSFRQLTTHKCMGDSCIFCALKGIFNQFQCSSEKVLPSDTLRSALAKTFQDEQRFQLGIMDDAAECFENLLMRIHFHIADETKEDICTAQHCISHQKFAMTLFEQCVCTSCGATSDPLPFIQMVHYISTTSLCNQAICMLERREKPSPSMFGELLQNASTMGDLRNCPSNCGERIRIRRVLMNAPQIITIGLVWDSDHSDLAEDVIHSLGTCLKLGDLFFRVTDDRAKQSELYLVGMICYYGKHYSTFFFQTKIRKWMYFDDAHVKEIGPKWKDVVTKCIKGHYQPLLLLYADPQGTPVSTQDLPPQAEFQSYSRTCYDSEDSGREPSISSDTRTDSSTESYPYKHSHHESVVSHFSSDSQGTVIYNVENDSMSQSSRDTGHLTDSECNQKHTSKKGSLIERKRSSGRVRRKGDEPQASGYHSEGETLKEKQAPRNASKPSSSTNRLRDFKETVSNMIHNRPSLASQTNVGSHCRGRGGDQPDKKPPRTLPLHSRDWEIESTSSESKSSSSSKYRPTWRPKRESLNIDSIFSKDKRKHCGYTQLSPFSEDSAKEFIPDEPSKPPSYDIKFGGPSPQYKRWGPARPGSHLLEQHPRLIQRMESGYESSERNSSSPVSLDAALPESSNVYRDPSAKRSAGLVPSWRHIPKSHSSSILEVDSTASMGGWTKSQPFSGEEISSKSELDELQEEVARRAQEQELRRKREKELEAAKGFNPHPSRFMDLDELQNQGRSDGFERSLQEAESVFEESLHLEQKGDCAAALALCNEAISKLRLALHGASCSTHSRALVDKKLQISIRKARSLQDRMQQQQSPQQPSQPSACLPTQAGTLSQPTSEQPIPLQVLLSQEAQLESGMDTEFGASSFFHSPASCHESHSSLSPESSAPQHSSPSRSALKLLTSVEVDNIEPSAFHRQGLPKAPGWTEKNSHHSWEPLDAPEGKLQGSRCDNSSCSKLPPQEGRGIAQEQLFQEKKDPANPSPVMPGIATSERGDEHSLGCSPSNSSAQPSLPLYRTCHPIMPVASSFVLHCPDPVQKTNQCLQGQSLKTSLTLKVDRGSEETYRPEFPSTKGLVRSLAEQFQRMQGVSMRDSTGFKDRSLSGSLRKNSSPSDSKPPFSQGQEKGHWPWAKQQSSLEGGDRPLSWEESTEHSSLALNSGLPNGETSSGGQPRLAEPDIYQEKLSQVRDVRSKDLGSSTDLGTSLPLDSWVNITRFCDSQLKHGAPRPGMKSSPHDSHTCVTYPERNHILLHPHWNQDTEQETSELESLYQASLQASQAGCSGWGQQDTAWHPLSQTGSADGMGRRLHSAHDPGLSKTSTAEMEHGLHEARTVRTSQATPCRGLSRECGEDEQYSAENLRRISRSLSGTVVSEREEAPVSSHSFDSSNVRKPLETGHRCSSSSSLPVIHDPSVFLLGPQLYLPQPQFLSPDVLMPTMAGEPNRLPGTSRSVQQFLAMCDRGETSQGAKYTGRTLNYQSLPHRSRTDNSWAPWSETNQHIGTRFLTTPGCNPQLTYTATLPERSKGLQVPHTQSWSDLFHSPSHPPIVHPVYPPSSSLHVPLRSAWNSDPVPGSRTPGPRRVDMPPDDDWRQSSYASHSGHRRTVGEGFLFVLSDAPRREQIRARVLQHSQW
USP7, sequence (Q93009 whole entry, looked up): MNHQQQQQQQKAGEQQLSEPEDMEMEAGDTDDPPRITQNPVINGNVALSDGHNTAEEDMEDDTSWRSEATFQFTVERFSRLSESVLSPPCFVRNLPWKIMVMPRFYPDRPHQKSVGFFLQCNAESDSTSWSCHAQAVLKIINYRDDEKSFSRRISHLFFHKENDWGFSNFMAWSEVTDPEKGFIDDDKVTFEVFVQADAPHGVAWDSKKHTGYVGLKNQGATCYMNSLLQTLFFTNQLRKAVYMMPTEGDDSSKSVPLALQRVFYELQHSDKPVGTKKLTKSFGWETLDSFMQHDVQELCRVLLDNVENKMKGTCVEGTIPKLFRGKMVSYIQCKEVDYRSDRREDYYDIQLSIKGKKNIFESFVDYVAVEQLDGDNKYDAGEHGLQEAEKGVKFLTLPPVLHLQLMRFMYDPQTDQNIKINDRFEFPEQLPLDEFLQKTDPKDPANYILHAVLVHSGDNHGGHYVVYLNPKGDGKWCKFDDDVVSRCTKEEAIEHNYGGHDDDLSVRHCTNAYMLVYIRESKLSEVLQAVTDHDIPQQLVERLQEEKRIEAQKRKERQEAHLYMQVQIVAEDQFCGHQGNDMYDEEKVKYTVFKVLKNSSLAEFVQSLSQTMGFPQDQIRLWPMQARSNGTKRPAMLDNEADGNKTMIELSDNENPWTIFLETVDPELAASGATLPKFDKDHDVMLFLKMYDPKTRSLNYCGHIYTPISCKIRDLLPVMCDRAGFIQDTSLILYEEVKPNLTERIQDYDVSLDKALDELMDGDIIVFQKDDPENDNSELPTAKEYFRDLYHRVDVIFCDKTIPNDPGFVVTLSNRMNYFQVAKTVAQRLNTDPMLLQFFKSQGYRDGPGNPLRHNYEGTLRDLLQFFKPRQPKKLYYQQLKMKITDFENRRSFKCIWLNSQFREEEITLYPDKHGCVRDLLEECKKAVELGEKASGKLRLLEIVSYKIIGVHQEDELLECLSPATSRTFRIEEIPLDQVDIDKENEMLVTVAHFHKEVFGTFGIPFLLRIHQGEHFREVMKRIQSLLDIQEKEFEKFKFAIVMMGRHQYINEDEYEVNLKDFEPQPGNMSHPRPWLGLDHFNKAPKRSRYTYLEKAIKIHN

O=C(CCl)NCCc1cccc2ccccc12
inactive: USP42 0.608 | USP46 -0.0148 | USP47 0.102 | USP48 -0.131 | USP5 0.258 | USP54 -0.0844 | USP7 -0.217 | USP8 -0.118
